# Measured values as given in PubChem BioAssay AID720486 (Milwaukee Institute for Drug Discovery, 2013).
# The other results are listed elsewhere or left out. A number with no mark means an inactive call.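 The calls were made as follows: active = inhibition of at least 50%; inactive = the rest.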
# Target: Single-stranded DNA-binding protein (Escherichia coli (strain K12)) (UniProt P0AGE0)
# Assay: E. coli SSB-DNA binding inhibitors, counter-screen for HCV NS3 helicase inhibitor project, biochemical, fluorescence polarization, selected ChemBridge compounds (AID 720486);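 also: displacers lower Cy5 polarization so higher inhibition means more SSB displaced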
# Conditions: E. coli SSB binding Cy5-dT15, fluorescence polarization; at 100 µM; active compounds read high
# Single-stranded DNA-binding protein (Escherichia coli (strain K12)), sequence (P0AGE0 whole entry, looked up): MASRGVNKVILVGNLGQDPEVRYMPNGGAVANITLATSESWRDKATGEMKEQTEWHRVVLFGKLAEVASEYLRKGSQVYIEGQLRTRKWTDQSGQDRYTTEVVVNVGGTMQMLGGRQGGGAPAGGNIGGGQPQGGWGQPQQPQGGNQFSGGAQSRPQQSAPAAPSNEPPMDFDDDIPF
smiles,measurement,value
CCOc1cc(C=C2C(=O)NC(=O)NC2=O)cc(Br)c1OCCOc1ccccc1C,inhibition,36.9%
